# Reference: the supplement of paper PMC10681739
# Target: RUNX1 (UniProt Q01196)
# Assay: RUNX1 binding intensity (PBM fluorescence) in presence of ETS1, normalised to RUNX1-only experiment (arbitrary fluorescence units); higher = stronger binding
# Details: RUNX1 concentration 2 nM; ETS1 concentration 25 nM
# Protocol: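 Cooperative gcPBM on 36-bp genomic probes with neighbouring ETS1 and RUNX1 sites. Recombinant human RUNX1 (2 nM) was incubated alone or with ETS1 (25 nM) and detected with anti-RUNX1 antibody plus Alexa488 secondary. Values are medians over 4 replicate spots; the RUNX1+ETS1 data were normalised to the RUNX1-only data. The probes sit in constant array flanks that are not printed.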
# 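Note: Full-length recombinant human ETS1 or RUNX1 bound to double-stranded 36-bp genomic probes on microarrays, detected by protein-specific primary antibody and Alexa488 secondary, spot fluorescence as median of four replicate spots.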
# Chain of RUNX1 (Q01196 whole entry): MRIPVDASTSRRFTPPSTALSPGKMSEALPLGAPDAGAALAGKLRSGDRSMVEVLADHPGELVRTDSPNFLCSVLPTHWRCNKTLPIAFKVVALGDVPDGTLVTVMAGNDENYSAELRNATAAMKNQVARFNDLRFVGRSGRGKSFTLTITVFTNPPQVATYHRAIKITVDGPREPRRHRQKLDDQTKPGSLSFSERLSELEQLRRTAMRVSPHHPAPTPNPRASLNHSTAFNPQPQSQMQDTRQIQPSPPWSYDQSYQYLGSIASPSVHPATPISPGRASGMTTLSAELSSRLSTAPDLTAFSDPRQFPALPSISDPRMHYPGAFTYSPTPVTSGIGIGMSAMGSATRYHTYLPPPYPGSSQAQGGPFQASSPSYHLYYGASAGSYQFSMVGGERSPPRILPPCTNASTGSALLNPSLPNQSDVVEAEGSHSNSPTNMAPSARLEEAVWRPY
row,Sequence,RUNX1 binding intensity
1,CCCATTTCCTGCTCTCCAGAGTTAACCACTGAAGTC,3490
2,CTTCAAAGTCAGGAAACCGTTAAACCACACTGCATC,1360
3,GCCCCCGGCTGGGCAGGATGTGGTGGCAGCTGCAGG,1320
4,TTGGTGACCTCTTCCTGTCCGCTGTGGTGTTGTTAC,2350
5,CAGTGACAGGAAGTGGTTCAGCGGTTGTTTAGGGCT,3830
6,AGAAGCTTCTACAGGAAACCACTAATGGAGACAGAG,958
7,TTTTATCCTTCCTTTTTTGTTCTTTGTGGTGGAGGT,2040
8,AGCAACAACAAAGGAAGTGGCGGCCGCAGGGGGAGG,909
9,CATAGACCGGATGCCTCGTCAACCACAGAAACCAAT,2940
10,CTGAGTGAGACAGGATGTGGGCAGACCTCTAACACA,3230
11,CCAGCGGAAAGCCGGTCAGGGGGAACCGCGGCGGGG,758
12,AGTTACAGTAAAGGATGTGGTGAAACAGATGTTTAT,923
13,GGACAGGAAGTTCCTGCAGCTTCTACCACAAACCTA,1420
14,TTTGATTTCCTGTCTCCATGTTGTGGTCAAGATTGC,4420
15,GACCAGGCGAGAGGATGTGGGTATGAGGGAGGAGCT,1090
16,GAGTGCCGTTTCCCCCGCTCACCGCGGGCTAGGGAG,1040
17,CCACGTAAAGGCGGAAGCGGTTGAGTGGACGCCATC,1640
18,CCTCCTCCAGACCATCCTGGAAACCACTGCCGTTCT,1360
19,CCAGGCGGAAGCGGCCGGGAGTAGCGCTGCGGTTGG,1610
20,GTTTACAGGGGACAGGAAATGTGGGTGAACTCAGCC,975

row,Sequence,RUNX1 binding intensity
1,TGATTAAAAACAGGATGTGGGTGAATAGTCATGCAT,2490
2,TTCTGTAGCTTAGGATGTGGGTTTCTTTGTTTCTGA,1030
3,AGTCGGAAGCCATCTGCCCCAACTTGCGGTCTTCAC,1080
4,GTTAGAGGAAGAGGAAGCGGTCAAGAGATCGTCACA,1810
5,ATCATCTAGGAGACAGGATGTGGTTAGGGTGTTAAA,7840
6,CTGCGAGCTCAGAACGGAAACCACAGCAACTACCGT,1550
7,GGGGCAGCTTCCGGCAGGAGAGCCCGCATTCCCGGC,2470
8,TCTTGCCCGGGTCGGAAATGGTGGTCACGAGCGCTT,991
9,CCCCCACATCCTGTTTGGTTTGTGGGACACCTCAAC,4080
10,CAACGGCGTAGCCGGAAGTCAGTGGTTTTCGCCCCA,1650
11,AGGGTTGGGGAGGATGTTGTGGTTATTATTGACATA,2840
12,ACCGGGTGCTGAGGAGGAAGTGGTTGCTATAACCCC,1120
13,CGGTCAGGTCGCAGGAAACCACAGCGGCAGCGCGGC,1840
14,GTGGTCGGGAGGGGAAGTGAGGCGGTTACCTCGGCG,925
15,CACGCCTGCGGAAGATGAAAACCACACGTCATGCAG,915
16,CCGGGACAGGAAGAGGCTGGGGACCGCGGCGAAGGT,1030
17,AGATTAGATGCAGGATGTGGTATACAAAGGCACGTT,1820
18,TTCATAAAGGAGAGGAAACCTGACCACGACAGAAAG,754
19,ACCAGCAACGGAAATCAGATCTCTTGTGGTTATTAT,1680
20,CTGTCATCTTCCTGACAGCACGCCCACAAAGGACCA,916
